These results are taken from PubChem BioAssay.

Experiment [1] is described as follows: viability loss in pontine glioma line – cell-based, SU-DIPG-XVII, MIPE5.0, CellTiter-Glo, qHTS, dose response (AID 1347060).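 As to AC50: cells exposed to compound for 48 hours before viability readout.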 Particulars: CellTiter-Glo ATP luminescence.
Experiment [2] in a line: viability loss in pontine glioma line – cell-based, SU-DIPG-XIII, MIPE5.0, CellTiter-Glo, qHTS, dose response (AID 1347064; cut-off not given, nearly all actives have AC50 up to about 23 µM;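 as to AC50: cells exposed to compound for 48 hours before the viability read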). Particulars: CellTiter-Glo ATP luminescence.
A short description of experiment [3]: viability loss in pontine glioma line – cell-based, SU-DIPG-XXV, MIPE5.0, CellTiter-Glo, qHTS, dose response (AID 1347065).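 Also: cells exposed to compound for 48 hours before ATP readout.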 Particulars: CellTiter-Glo ATP luminescence.
A short description of experiment [4]: growth inhibition of DIPG cells – cell-based, MIPE5.0 library, qHTS (AID 1347068; cut-off not given, nearly all actives have IC50 up to about 30 µM;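 as to IC50: cells exposed to compound for 48 hours before viability readout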). To be noted: SU-DIPG-XXV viability.
Experiment [5] has as its system Hepatitis C virus NS3 helicase. Kind of experiment: blockers of NS3h binding to ssDNA – biochemical, fluorescence polarization, LOPAC1280 library, primary screen (AID 687035; in the data active = inhibition above about 37%). Particulars: Purified HCV NS3 helicase, Cy5-dT15 ssDNA binding fluorescence polarization; stronger effect = higher value; concentration not given here.
Experiment [6] can be described thus: compounds altering Cy5-DNA-NS3h complex signal – biochemical, LOPAC1280, artefact control for HCV NS3 helicase inhibitor project (AID 687037; call rule not given here). To be noted: Cy5-DNA-NS3h complex fluorescence interference counterscreen.
A short description of experiment [7]: JHH-DIPG-1 glioma cell viability, MIPE5.0 library, CellTiter-Glo luminescence, qHTS (AID 1347067).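 Also: cells exposed to compound for 48 hours before readout.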 Particulars: JHH-DIPG-1 glioma viability, CellTiter-Glo ATP luminescence.
Experiment [8] can be described thus: viability loss with induced miR-34 in A549 – imaging, A549 dox-inducible miR-34, nuclei and caspase counts, primary screen (AID 1347080;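 active = compounds whose cell count with miR-34 switched on is under 0.7 times the count with it off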). To be noted: A549 miR-34 inducible, Hoechst nuclei count, 48 h.
Experiment [9] in a line: blockers of cellular phospholipid synthesis – cell-based, LOPAC library, screen 4, primary screen (AID 1347384; call rule not given here). Particulars: animal cells, phospholipid biosynthesis inhibition screen; at 10 µM.
A short description of experiment [10]: galactose survival enhancers in mitochondrial complex I cybrids – cell-based, galactose medium, ATP luminescence, primary screen (AID 1645843;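 active = z-score of at least 1.8 in each of two replicates, scored against plate mean and spread of sample wells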;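 also: positive z means more ATP and so rescue of galactose-driven cybrid death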). To be noted: complex I mutant cybrid cells, 72 h, stronger effect = higher value.
A short description of experiment [11]: MELAS cybrid and Rieske KO viability enhancers – cell-based, MELAS cybrids, Rieske KO mouse fibroblasts, CellTiter-Glo, primary screen (AID 1508586;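 active = mean z-score across replicates of 1.96 or higher in either the MELAS or the Rieske mutant cell line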;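 also: z relative to plate mean and SD of compound and empty wells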). To be noted: low glucose.
Experiment [12] is described as follows: liver-stage malaria parasite load reduction – cell-based, known kinase inhibitor set, luminescence, hepatoma host viability (AID 624392; call rule not given here;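 also: infected cells incubated roughly two days before readout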). Particulars: Plasmodium liver stage in hepatoma cells, luciferase luminescence, concentration not given here; liver cell % of control: measured here: host liver cell viability; parasite % of control: stronger effect = lower value.
[13] abbreviates: stronger effect = lower value, cell number ratio, induced over uninduced.
[14] abbreviates: measured here: relative caspase fold change +Dox/-Dox.
The mark [15] stands for this setting: measured here: total cells with miR-34 induction, stronger effect = lower value.
[16] abbreviates: measured here: total cells without miR-34 induction.
The mark [17] stands for this setting: MELAS cybrid survival, CellTiter-Glo 48 h, stronger effect = higher value.
Where [18] appears, read: Rieske KO mouse fibroblast survival, CellTiter-Glo 72 h.

The structures appear in SMILES notation. Values joined by “and” are separate entries in the source; they are usually repeats but may differ in a detail not shown here. Equal entries are not always repeated. Inconclusive results are not listed. Active and inactive are the calls of the source. Unless noted, the limit is not given here; nearly all actives have AC50 up to about 26 µM.

For `O=C(O)c1ccc(CN2CCC(CN[C@@H]3C[C@H]3c3ccccc3)CC2)cc1`, the outcome in experiment [1], in experiment [2], in [3] and in experiment [4] was inactive.
With `CNC(=O)c1cccc2cc(Oc3ccnc4cc(OCC5(N)CC5)c(OC)cc34)ccc12`, the AC50 in [1] is 1.48 µM (active); in experiment [2] it was 1.32 µM (active); in experiment [3], 1.86 µM (active). The 50% inhibitory concentration (IC50) in experiment [4] was 7.42 µM (active).
For `Cc1ncc(Cl)cc1NCc1ccc(C(=O)NC(CC2CCCC2)C(=O)NC2CC2)s1` (configuration not stated), the result in [1], in experiment [2], in [3] and in experiment [4] was inactive.
Take `CC(=O)N1CCC(Nc2cc(C(=O)NC[C@H](O)CN3CCc4ccccc4C3)ncn2)CC1`: the result in experiment [1], in [2], in experiment [3] and in experiment [4] was inactive.
With `COc1cc(/C=C(\C#N)C(=O)Nc2nnc(C(F)(F)F)s2)ccc1OCc1ccc(C(F)(F)F)cc1C(F)(F)F`, the inhibition in [5] is -5% (inactive). Also, the fluorescence ratio (interference) in experiment [6] is 1 (inactive). For the same compound, the half-maximal activity concentration (AC50) is 5.25 µM (active) in experiment [1], 4.17 µM (active) in experiment [2], 3.72 µM (active) in experiment [3] and 14.8 µM (active) in experiment [7]. The values for the fold change in experiment [8] (setting [13]) and in [8] (setting [14]) were 0.986 (inactive) and 0.417, respectively. Moreover, the cell count stood at 1620 in experiment [8] (setting [15]) and 1640 in [8] (setting [16]). For the same compound, the compound was called inactive in experiment [9]. Besides, the z-score in experiment [10] was 0.35 (inactive).
With `N#CCC1(n2cc(-c3ncnc4[nH]ccc34)cn2)CN(C2CCN(C(=O)c3ccnc(C(F)(F)F)c3F)CC2)C1`, the call in experiment [1], in experiment [2], in [3] and in experiment [4] was inactive.
For the compound `CC(C)(O)c1coc(S(=O)(=O)NC(=O)Nc2c3c(cc4c2CCC4)CCC3)c1`, the compound was called inactive in experiment [1], in [2], in experiment [3] and in experiment [4].
For `Cc1nc(-c2cn3c(n2)-c2ccc(-c4cnn(C(C)(C)C(N)=O)c4)cc2OCC3)n(C(C)C)n1`, the values for the AC50 in experiment [1], in experiment [2] and in [3] were 0.525 µM (active), 0.295 µM (active) and 0.105 µM (active), respectively. The IC50 in experiment [4] was 1.66 µM (active).
As to `O=C1CC(c2c[nH]c3ccc(F)cc23)C(=O)N1` (configuration not stated), the compound was classed as inactive in experiment [1], in experiment [2], in experiment [3] and in [4].
Turning to `Cc1c(NC(=O)OCC2COCCN2)cn2ncnc(Nc3ccc4c(cnn4Cc4cccc(F)c4)c3)c12` (configuration not stated), the AC50 in experiment [1] was 18.6 µM (active); in experiment [2], 23.5 µM (active); in [3], 23.5 µM (active); in experiment [7], 20.9 µM (active). The values for the fold change in [8] (setting [13]) and in experiment [8] (setting [14]) were 1.04 (inactive) and 0.875, respectively. Further, the cell count turned out to be 4510 in [8] (setting [15]) and 4340 in [8] (setting [16]). Also, the z-score in [11] (setting [17]) was -0.264 (inactive); in experiment [11] (setting [18]), 0.355.
`C[C@@H](c1ccc2nccn2c1)n1nnc2ncc(-c3cnn(C)c3)nc21`: the compound was called inactive in experiment [1], in experiment [2], in experiment [3] and in experiment [4].
Turning to `Cc1ncc(NC(=O)c2ccc(CN3CCN(C)CC3)c(C(F)(F)F)c2)cc1Nc1nccc(-c2cccnc2)n1`, the AC50 in experiment [1] was 23.5 µM (active); in experiment [2], 9.34 µM (active); in experiment [3] it was 18.6 µM (active). The call in experiment [4] was inactive.
As to `C=CC(=O)N1CC/C(=C\c2ccc(F)c([N+](=O)[O-])c2)C(=O)/C(=C/c2ccc(F)c([N+](=O)[O-])c2)C1`, the half-maximal activity concentration (AC50) was 0.0742 µM (active) in [1], 0.059 µM (active) in experiment [2] and 0.0934 µM (active) in experiment [3]. Further, the concentration for half-maximal inhibition (IC50) in experiment [4] was 0.186 µM (active).
Take `Cc1c(F)cccc1NC(=O)Nc1ccc(Cl)c(S(=O)(=O)[C@H]2CCCNC2)c1O`: the outcome in experiment [1], in experiment [2], in [3] and in experiment [4] was inactive.
In the case of `COc1cc2c(cc1OC(C)C)[C@H](c1ccc(Cl)cc1)N(c1ccc(N(C)CC3CCC(N4CCN(C)C(=O)C4)CC3)cc1)C(=O)C2` (some centres not stated), the results for the AC50 in experiment [1], in experiment [2] and in experiment [3] were 26.3 µM (active), 20.9 µM (active) and 26.3 µM (active), respectively. In [4], the 50% inhibitory concentration (IC50) is 29.5 µM (active).
For the compound `O=C(NOCC(O)CO)c1ccc(F)c(F)c1Nc1ccc(I)cc1F` (configuration not stated), the liver cell % of control in experiment [12] is 81.2% and 75.1% and 63.7%. Moreover, in experiment [12], the parasite % of control is 153% (inactive) and 268% (inactive) and 132% (inactive). The AC50 in experiment [1] was 0.417 µM (active); in experiment [2], 0.525 µM (active); in [3], 0.934 µM (active); in experiment [7], 0.166 µM (active). Moreover, the figures for the fold change in experiment [8] (setting [13]) and in experiment [8] (setting [14]) were 1.1 (inactive) and 0.559, respectively. Further, the cell count in experiment [8] (setting [15]) is 2790; in [8] (setting [16]), 2520. Besides, the z-score in experiment [11] (setting [17]) was -0.718 (inactive); in experiment [11] (setting [18]) it was -0.702.
Consider `Cc1ccc(Sc2ccccc2N2CCNCC2)c(C)c1`, for which the concentration at half-maximal activity (AC50) in experiment [1] was 11.8 µM (active); in experiment [2], 16.6 µM (active); in experiment [3], 10.5 µM (active); in experiment [7] it was 9.34 µM (active). Further, the fold change was 0.93 (inactive) in [8] (setting [13]) and 0.501 in experiment [8] (setting [14]). Besides, the figures for the cell count in [8] (setting [15]) and in [8] (setting [16]) were 4800 and 5160, respectively. Also, the results for the z-score in experiment [11] (setting [17]) and in experiment [11] (setting [18]) were -0.442 (inactive) and -1.42, respectively.
Turning to `Cc1ccc(-n2nc(C(C)(C)C)cc2NC(=O)NCc2cc(F)ccc2Oc2ccc3c(cnn3CCO)c2)cc1`, the AC50 in experiment [1] is 10.5 µM (active); in [2] it was 6.61 µM (active); in experiment [3] it was 5.25 µM (active). The IC50 in experiment [4] is 18.6 µM (active).
In the case of `CC(C)Oc1ccc(-c2nn([C@@H](C)c3oc4ccc(F)cc4c(=O)c3-c3cccc(F)c3)c3ncnc(N)c23)cc1F`, the compound was called inactive in [1], in experiment [2], in experiment [3] and in experiment [4].
On to `COc1cccc(OCCCN)c1-c1cc(Nc2cnc(C#N)cn2)n[nH]1`, for which the AC50 was 0.0332 µM (active) in [1], 0.0742 µM (active) in experiment [2] and 0.059 µM (active) in experiment [3]. The result in experiment [4] was inactive.
For `COc1ccc([C@@H](O)[C@@H](C)Oc2ccc([C@H]3O[C@H](c4ccc(O[C@H](C)[C@H](O)c5ccc(OC)c(OC)c5)c(OC)c4)[C@H](C)[C@H]3C)cc2OC)cc1OC`, the AC50 in experiment [1] was 20.9 µM (active); in experiment [2], 5.9 µM (active); in [3], 10.5 µM (active). Moreover, the half-inhibitory concentration (IC50) in experiment [4] is 11.8 µM (active).
